The results in this text go back to PubChem BioAssay (NCATS).

The target of experiment [1] is D(1A) dopamine receptor (Homo sapiens) (UniProt P21728). As to the kind of experiment: HTS Assay for Allosteric Agonists of the Human D1 Dopamine Receptor: Primary Screen for Agonists (AID 488981). Further: 0% is about no effect. In short, it runs like this:
(§1)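 Calcium flux in an inducible, force-coupled HEK293 Trex D1 line (overnight at 30 C): agonist mode is the 180 s kinetic read after compound; potentiator mode is the following 180 s read after dopamine at EC20.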

The target is the same in experiment [2]. As to the kind of experiment: HTS Assay for Allosteric Agonists of the Human D1 Dopamine Receptor: Primary Screen for Potentiators (AID 488982). Further: potency means the concentration at half of the fitted maximal effect. In short, it runs like this: as §1
For experiment [3] the target is unchanged. Briefly: HTS Assay for Allosteric Agonists of the Human D1 Dopamine Receptor: Primary Screen for Antagonists (AID 488983).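 Further: calcium flux response to an EC80 dopamine challenge measured with no-wash dye; on the % scale 0 is the no-effect control and ±100 the full control effect; nearly all actives have a fitted effect of over 65% in size.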 In short, it runs like this: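 Screening of inducible HEK293 T-REx D1 cells: compound first, EC80 dopamine 180 s later, each phase read kinetically for calcium over 180 s.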
The nature of experiment [4]: Validation screen for small molecules that induce genotoxicity in human embryonic kidney (HEK293T) cells expressing luciferase-tagged ELG1 (AID 493106). Further: 0% is about no effect. In short, it runs like this: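 Reporter-gene quantitative HTS in HEK293T cells carrying luciferase-tagged ELG1, whose level climbs under genotoxic stress. Compound exposure lasts 16 hr at 37 °C before luciferase detection.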

Experiment [5] addresses ATPase family AAA domain-containing protein 5 (Homo sapiens) (UniProt Q96QE3). As to the kind of experiment: Validation screen for small molecules that inhibit ELG1-dependent DNA repair in human embryonic kidney (HEK293T) cells expressing luciferase-tagged ELG1 (AID 493107). Further: nearly all actives have a fitted effect of over 70% in size. Further: potency means the concentration at half of the fitted maximal effect. In short, it runs like this:
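Quantitative HTS in HEK293T cells carrying luciferase-tagged ELG1, stimulated with 5-fluorouridine alongside compound for 16 hr. Loss of luciferase signal marks inhibition of ELG1 response.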

Experiment [6] can be described thus: Validation screen for small molecules that induce DNA re-replication in SW480 colon adenocarcinoma cells (AID 504364). Further: 0% is about no effect. The gist of the method: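 Cells are treated 48 hr with test compound, stained 40 min with Hoechst at 37 C, and scanned for nuclear fluorescence; compounds inducing re-replication increase nuclei with elevated intensity.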
The target in experiment [7] is Peptidyl-prolyl cis-trans isomerase NIMA-interacting 1 (Homo sapiens) (UniProt Q13526). Briefly: qHTS Validation Assay to Find Inhibitors of Pin1 (AID 504536; active means well fitted inhibition curve with a large enough effect in the polarisation, with a control signal flat, not every such curve was filed as active; the % refers to the polarisation;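 further: 0% = full Pin1 enzyme wells and -100% = no-enzyme wells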). In short, it runs like this:
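Fluorescence polarization competition: compounds (titration) displace HiFluor-488-labeled Pin1-1b peptide from Pin1 (0.3 uM final) in pH 7.5 HEPES buffer with DTT, 10 min at room temperature; %Activity normalized to no-enzyme wells, curves fitted.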

For experiment [8], the target named is Phosphoglycerate kinase, glycosomal (Trypanosoma brucei brucei) (UniProt P07378). As to the kind of experiment: qHTS Validation Assay to Find Inhibitors of Phosphoglycerate Kinase (AID 504547).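 Further: control wells lack PGK and mark full inhibition.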 In short, it runs like this:
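Inhibition of the enzyme is judged by a Kinase-Glo Plus luminescent signal following a one-hour incubation at room temperature. Because 1,3-BPG is unstable, it is made in situ by GAPDH at 100nM final; no-PGK wells define the baseline.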

Experiment [9] is described as follows: Inducers of the Endoplasmic Reticulum Stress Response (ERSR) in human glioma: Validation (AID 504836). Further: 0% is about no effect. In short, it runs like this: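 ERSR induction read as luciferase luminescence (Bright-Glo, 10 min at room temperature) in stably transfected human U87-MG glioma cells exposed to compounds for 16 h, using GRP78 as sensor.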
Experiment [10] addresses Ubiquitin carboxyl-terminal hydrolase 1 (Homo sapiens) (UniProt O94782). As to the kind of experiment: Inhibitors of USP1/UAF1: Pilot qHTS (AID 504865). Further: nearly all actives have a fitted effect of over 35% in size. Further: potency means the concentration at half of the fitted maximal effect. The gist of the method: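 In 50mM HEPES pH 7.8 containing 0.5mM EDTA, 1mM TCEP, 0.1 mg/ml BSA and 0.01% Tween-20, 1nM USP1/UAF1 is exposed to compound for 15 min, then Ub-Rho (150nM final) is added and fluorescence is read over time.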
In general terms: qHTS replaces the single test concentration by a dilution series.

The target in experiment [11] is Thyrotropin receptor (Homo sapiens) (UniProt P16473). Briefly: qHTS Assay for Antagonists of the Thyroid Stimulating Hormone Receptor (AID 488980). Further: series mostly up to about 58 µM; 0% is about no effect. The gist of the method: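 Readout is cAMP by HTRF competition between cellular cAMP and cAMP-d2 for a cryptate-labelled antibody. Antagonism was assessed in TSHR-transfected HEK293 cells stimulated with 4 nM TSH (EC80, final) in the presence of RO 20-1724.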

Experiment [12] concerns the target Thyrotropin-releasing hormone receptor (Homo sapiens) (UniProt P34981). Briefly: qHTS for Small Molecule Agonists and Allosteric Enhancers of Human TRH Receptor: Validation Screen for Agonists (AID 493127;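 active means calcium activation more than 3 SD above the typical response in the agonist read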;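 further: intracellular calcium rise by fluo-8 fluorescence before TRH EC20 addition; 0% is about no effect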). The settings on record: TRH receptor agonist cell assay; at 2 µM; stronger effect = higher value. The gist of the method: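 Gq-coupled calcium mobilization in TRHR cells after compound addition, monitored kinetically with fluo-8 dye on an FDSS reader.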

Experiment [13] can be described thus: Nrf2 qHTS screen for inhibitors: Validation (AID 493153; active means well fitted inhibition curve with a large enough effect in the main read-out, with a control signal flat, not every such curve was filed as active; further: potency means the concentration at half of the fitted maximal effect). The settings on record: Potency: luciferase luminescence; viability change: measured here: cytotoxicity max response. The gist of the method:
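Dose-response validation uses reporter A549 cells with firefly luciferase under an antioxidant response element. Compounds stay on cells 18-24 h at 37°C, and luminescence indicates Nrf2-driven transcription.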

Experiment [14] concerns the target Galactokinase (Homo sapiens) (UniProt P51570). As to the kind of experiment: qHTS Validation Assay for Inhibitors of Human Galactokinase (GALK) (AID 493189). Further: 0% is about no effect. The gist of the method:
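5 nM GALK / 100 uM galactose / 35 uM ATP, 20 mM HEPES pH8.0, 5 mM MgCl2, 60 mM NaCl, 1 mM DTT, 0.01% BSA (final). RT 1 h; Kinase-Glo Plus luminescence.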

Experiment [15] has as its target DNA dC->dU-editing enzyme APOBEC-3G (Homo sapiens) (UniProt Q9HC16). As to the kind of experiment: qHTS for inhibitors of Vif-A3G interactions: Validation (AID 588379). Further: 0% is about no effect. In short, it runs like this: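 HeLa cells stably expressing Vif and A3G-eYFP, 700 cells/well, incubated overnight at 37 deg C, then exposed to compound overnight at 37 deg C. Inhibition of Vif-mediated degradation read as increased yellow fluorescence (Ex 488/Em 500-530) by laser-scanning cytometry.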

In experiment [16] the target is ATP-dependent 6-phosphofructokinase (Trypanosoma brucei brucei) (UniProt O15648). Briefly: qHTS Assay to Find Inhibitors of T. brucei phosphofructokinase: hit validation (AID 492961).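 Further: luminescence reports ADP formed as PFK phosphorylates fructose-6-phosphate with ATP; series mostly up to about 51 µM; on the % scale 0 is the no-effect control and ±100 the full control effect.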 The gist of the method:
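ADP-Glo luminescence read-out of ADP formed by 1.25 nM PFK from 0.1 mM ATP and 0.5 mM F6P (TEA pH 8.0, 45 min, RT). Compounds titrated; activity normalized to no-enzyme and full-enzyme controls.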

Molecules are shown by their SMILES. “And” between values parts separate entries of the source, which are not always exact repeats. Equal entries are not always repeated. Results filed as inconclusive are left out. A structure can be active in one record and inactive in another. The source made the active and inactive calls. Unless noted, the call rests on the fitted dose curve; in most records, active means well fitted curve in the direction sought with a large enough effect; inconclusive means small, poorly fitted or top-dose-only effect, or another doubt; inactive means no such curve, though single readings can be large; an effect the other way counts as inactive or inconclusive.

Chain of Ubiquitin carboxyl-terminal hydrolase 1 (Homo sapiens) (O94782 whole entry, looked up): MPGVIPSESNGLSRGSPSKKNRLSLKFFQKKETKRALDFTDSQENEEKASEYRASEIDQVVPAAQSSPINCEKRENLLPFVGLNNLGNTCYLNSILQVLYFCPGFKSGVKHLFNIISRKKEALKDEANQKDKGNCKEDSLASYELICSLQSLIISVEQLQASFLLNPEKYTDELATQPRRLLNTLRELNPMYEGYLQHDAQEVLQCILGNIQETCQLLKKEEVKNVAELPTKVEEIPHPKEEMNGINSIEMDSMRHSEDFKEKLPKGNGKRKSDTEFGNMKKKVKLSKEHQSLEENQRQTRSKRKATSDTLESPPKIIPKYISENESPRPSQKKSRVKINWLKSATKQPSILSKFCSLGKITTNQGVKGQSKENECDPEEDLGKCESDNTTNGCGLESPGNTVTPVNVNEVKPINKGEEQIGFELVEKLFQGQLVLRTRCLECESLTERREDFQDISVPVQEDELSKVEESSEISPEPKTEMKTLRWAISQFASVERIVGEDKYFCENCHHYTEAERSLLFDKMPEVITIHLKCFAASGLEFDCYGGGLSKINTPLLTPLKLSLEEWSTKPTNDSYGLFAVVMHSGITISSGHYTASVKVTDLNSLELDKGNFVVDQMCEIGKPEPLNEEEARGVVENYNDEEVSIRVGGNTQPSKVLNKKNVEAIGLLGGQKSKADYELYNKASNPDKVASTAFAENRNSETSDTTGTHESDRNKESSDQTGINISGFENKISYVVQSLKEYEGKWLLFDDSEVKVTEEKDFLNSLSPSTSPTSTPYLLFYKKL
Chain of ATPase family AAA domain-containing protein 5 (Homo sapiens) (Q96QE3 whole entry, looked up, the tested form may be a part): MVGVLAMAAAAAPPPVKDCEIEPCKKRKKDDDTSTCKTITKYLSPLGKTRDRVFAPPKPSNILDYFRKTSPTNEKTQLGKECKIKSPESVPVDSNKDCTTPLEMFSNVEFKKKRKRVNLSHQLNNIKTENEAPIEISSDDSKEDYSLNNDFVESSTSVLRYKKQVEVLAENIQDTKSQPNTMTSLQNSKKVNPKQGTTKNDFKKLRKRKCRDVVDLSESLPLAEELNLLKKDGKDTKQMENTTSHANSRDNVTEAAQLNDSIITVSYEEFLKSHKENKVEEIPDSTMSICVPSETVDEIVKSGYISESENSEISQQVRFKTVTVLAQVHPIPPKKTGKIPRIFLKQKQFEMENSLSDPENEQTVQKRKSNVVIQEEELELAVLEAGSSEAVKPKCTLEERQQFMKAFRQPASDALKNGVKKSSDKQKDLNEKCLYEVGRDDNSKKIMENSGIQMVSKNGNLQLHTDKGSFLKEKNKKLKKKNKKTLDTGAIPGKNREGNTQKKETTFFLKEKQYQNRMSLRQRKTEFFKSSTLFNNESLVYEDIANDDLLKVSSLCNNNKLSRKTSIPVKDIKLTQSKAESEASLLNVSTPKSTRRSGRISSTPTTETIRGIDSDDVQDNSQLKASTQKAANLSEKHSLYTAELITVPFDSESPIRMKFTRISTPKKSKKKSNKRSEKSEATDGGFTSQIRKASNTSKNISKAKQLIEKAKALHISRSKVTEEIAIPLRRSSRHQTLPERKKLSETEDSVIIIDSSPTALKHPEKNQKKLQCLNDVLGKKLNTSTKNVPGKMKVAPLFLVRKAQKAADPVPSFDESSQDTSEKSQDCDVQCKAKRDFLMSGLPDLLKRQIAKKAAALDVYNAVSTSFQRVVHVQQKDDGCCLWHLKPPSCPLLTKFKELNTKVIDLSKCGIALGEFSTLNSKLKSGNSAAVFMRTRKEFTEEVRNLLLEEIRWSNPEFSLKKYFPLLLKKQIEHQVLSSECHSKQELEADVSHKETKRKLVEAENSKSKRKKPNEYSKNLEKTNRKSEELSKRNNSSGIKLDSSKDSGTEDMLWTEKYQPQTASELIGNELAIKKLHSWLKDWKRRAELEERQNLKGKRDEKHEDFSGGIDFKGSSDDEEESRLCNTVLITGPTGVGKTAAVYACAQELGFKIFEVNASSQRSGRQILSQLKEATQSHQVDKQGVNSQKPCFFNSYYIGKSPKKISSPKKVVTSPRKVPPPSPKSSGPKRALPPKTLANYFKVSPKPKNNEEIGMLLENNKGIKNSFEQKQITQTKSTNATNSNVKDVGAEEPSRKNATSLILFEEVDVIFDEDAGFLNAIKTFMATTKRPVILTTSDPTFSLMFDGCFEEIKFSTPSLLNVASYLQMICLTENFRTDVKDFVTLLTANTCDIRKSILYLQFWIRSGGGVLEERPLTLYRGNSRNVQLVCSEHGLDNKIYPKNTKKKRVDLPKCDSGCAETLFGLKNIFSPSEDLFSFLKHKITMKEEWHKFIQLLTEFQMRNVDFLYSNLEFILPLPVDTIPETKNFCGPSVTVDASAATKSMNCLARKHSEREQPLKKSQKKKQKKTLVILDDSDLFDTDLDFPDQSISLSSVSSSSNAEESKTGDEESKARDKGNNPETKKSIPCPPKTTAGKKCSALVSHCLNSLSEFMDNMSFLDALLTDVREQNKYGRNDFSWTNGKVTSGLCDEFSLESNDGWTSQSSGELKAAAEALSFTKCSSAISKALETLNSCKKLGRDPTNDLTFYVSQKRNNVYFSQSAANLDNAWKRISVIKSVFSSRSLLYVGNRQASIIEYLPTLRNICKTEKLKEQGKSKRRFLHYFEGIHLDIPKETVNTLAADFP
Chain of Thyrotropin-releasing hormone receptor (Homo sapiens) (P34981 whole entry, looked up): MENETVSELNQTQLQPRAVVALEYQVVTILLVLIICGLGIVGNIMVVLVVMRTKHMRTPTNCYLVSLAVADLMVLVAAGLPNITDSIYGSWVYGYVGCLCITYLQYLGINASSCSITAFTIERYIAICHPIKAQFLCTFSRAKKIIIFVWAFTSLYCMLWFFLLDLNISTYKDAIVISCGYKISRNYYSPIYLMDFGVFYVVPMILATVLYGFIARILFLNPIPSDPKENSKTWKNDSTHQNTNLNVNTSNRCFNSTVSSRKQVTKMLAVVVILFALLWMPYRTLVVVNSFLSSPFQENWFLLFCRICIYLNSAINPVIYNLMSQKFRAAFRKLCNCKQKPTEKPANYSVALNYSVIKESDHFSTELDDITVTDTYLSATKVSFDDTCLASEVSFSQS
Chain of Thyrotropin receptor (Homo sapiens) (P16473 whole entry, looked up): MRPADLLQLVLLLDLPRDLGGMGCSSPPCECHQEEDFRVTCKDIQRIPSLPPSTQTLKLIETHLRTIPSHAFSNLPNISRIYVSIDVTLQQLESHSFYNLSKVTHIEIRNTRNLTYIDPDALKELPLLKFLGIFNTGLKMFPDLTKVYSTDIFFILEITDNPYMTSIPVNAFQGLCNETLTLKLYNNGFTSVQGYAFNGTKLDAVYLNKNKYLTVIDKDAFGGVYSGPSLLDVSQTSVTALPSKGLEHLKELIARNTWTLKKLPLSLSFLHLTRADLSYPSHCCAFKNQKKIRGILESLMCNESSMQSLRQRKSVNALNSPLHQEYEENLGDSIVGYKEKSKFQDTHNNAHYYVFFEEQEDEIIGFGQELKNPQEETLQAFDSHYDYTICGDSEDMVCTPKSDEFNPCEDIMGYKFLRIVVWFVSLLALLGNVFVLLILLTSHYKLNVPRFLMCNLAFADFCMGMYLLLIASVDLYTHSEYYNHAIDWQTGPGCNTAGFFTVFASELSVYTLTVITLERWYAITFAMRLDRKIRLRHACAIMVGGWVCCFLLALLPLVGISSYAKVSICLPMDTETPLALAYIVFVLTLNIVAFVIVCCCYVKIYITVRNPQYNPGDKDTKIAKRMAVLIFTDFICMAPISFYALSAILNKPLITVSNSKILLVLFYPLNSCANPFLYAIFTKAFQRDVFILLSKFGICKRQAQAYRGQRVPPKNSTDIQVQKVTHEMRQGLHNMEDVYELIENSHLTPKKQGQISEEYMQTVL
Chain of D(1A) dopamine receptor (Homo sapiens) (P21728 whole entry, looked up): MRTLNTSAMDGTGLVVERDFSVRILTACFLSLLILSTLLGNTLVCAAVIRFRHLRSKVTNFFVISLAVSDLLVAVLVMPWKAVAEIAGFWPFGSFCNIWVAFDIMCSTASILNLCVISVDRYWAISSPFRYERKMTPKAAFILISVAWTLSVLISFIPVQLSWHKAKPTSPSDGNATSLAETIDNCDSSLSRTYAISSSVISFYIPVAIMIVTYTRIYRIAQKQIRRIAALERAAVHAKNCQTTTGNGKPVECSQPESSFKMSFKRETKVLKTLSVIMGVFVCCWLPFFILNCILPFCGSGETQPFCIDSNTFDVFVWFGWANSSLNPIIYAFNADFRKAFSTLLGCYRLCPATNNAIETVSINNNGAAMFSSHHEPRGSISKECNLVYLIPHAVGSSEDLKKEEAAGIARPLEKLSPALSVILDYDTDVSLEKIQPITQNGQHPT
Chain of Peptidyl-prolyl cis-trans isomerase NIMA-interacting 1 (Homo sapiens) (Q13526 whole entry, looked up): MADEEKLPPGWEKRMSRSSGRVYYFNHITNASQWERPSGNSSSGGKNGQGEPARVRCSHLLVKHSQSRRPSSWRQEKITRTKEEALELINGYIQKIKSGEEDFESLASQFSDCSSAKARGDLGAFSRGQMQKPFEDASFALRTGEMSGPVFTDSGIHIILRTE
Chain of Phosphoglycerate kinase, glycosomal (Trypanosoma brucei brucei) (P07378 whole entry, looked up): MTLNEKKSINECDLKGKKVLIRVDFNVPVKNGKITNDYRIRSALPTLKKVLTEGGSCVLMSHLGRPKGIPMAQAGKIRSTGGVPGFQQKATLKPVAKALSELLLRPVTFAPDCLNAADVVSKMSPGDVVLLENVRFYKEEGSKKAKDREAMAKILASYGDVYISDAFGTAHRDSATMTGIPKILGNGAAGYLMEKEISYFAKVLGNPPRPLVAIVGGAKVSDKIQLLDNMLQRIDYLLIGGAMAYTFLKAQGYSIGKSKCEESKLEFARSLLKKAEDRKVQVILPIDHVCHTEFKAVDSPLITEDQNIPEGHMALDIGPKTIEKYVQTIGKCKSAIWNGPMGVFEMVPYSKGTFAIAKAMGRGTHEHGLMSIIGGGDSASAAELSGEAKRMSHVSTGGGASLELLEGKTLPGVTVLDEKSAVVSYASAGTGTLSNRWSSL

As to `C[C@@H]1O[C@@H](O[C@H]2C[C@@H](O)[C@]3(CO)[C@H]4[C@H](O)C[C@]5(C)[C@@H](C6=CC(=O)OC6)CC[C@]5(O)[C@@H]4CC[C@]3(O)C2)[C@H](O)[C@H](O)[C@H]1O`, the Potency result in [1], in experiment [2], in [3], in experiment [4], in [6] and in experiment [7] was “inactive” in each case. Also, the Potency entry in experiment [8] and in experiment [10] was “inactive” throughout. For the same compound, the Potency in experiment [5] was 0.092 µM (active). Moreover, the call in experiment [9] was inactive.

For `NCC1(CC(=O)O)CCCCC1`, the compound was classed as inactive in experiment [11], in [14], in experiment [9] and in experiment [15]. The Potency entry in experiment [1], in experiment [2], in experiment [3], in [4], in experiment [5] and in experiment [13] was “inactive” in each case. Also, the Potency entry in experiment [6], in experiment [7], in [8] and in [10] was “inactive” throughout. Moreover, in experiment [12], the activation is 1.12% (inactive). For the same compound, in [13], the viability change was found to be 10.1%.

In the case of `Cc1ncc(CNC(=O)N(CCCl)N=O)c(N)n1`, the compound was classed as inactive in experiment [11], in experiment [14] and in experiment [9]. Also, the Potency entry in [1], in [2], in experiment [3], in experiment [4], in experiment [5] and in [6] was “inactive” each time. Besides, the Potency entry in experiment [7], in [8] and in [10] was “inactive” in each case. Further, the activation in experiment [12] was 1.5% (inactive).

As for `COc1ccc(Cc2nccc3cc(OC)c(OC)cc23)cc1OC`, the outcome in [11], in [14] and in experiment [9] was inactive. Also, the activation in experiment [12] is -0.312% (inactive). For the same compound, the Potency in [13] was 7.31 µM (active); in experiment [10], “inactive and 50.1 µM (active)”. The viability change in [13] was -7.85%. Further, in [6], the Potency entry was “inactive”.

Consider `O=c1[nH]c2ccccc2n1CCCN1CCC(n2c(=O)[nH]c3cc(Cl)ccc32)CC1`, for which the compound was classed as inactive in experiment [11], in [16], in experiment [14] and in experiment [9]. The Potency entry in [1], in experiment [2], in experiment [4], in experiment [13], in experiment [6] and in experiment [7] was “inactive” in each case. Also, the Potency entry in experiment [8] and in experiment [10] was “inactive” in each case. The Potency in [5] was 16.4 µM (active). Further, in experiment [13], the viability change is -5.95%.

`CCC1(C2=NCCN2)Cc2ccccc2O1` (stereo not given): the compound was called inactive in experiment [11], in [14] and in experiment [9]. For the same compound, the Potency result in [1], in experiment [3], in experiment [4], in experiment [13], in experiment [6] and in experiment [7] was “inactive” in each case. For the same compound, the Potency entry in experiment [8] and in experiment [10] was “inactive” in each case. In addition, the Potency in [2] is 2.31 µM (active). Further, the activation in [12] is 0.812% (inactive). Also, the viability change in [13] came out at 1.87%.
